PNC assembly inh: inhibitors of perinucleolar compartment assembly. AID 2417. PC3M PTB-GFP, PNC prevalence imaging, 16 h; hits give low values. activity change (PNC), negative = inhibition, % at 10 µM. 140,000 compounds, 3.1% hits;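 active = readout at or below -70, meaning at least 70% loss of cells showing the perinucleolar compartment, a nuclear body marking cancer cells; inconclusive = readout between -30 and a set limit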
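PC3M cells stably expressing PTB-GFP, 750–1000 cells/well, treated 16 h at 37 °C with compound (23 nl of library stock), in duplicate. After paraformaldehyde fixation and Hoechst stain, imaged at 20x; PNC prevalence scored by image analysis.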
IMPase cell inh: IMPase inhibition in cells | P97697 | AID 901 | inhibition (IP1 accumulation), % at 46.1 µM | CHO-M1 cells, IP1 accumulation, HTRF TR-FRET ratio | 120,000 tested, under 10 active; active = well fitted curve in the direction sought with a large enough effect in the signal ratio, not every such curve was filed as active; inconclusive = small, poorly fitted or top-dose-only effect, or a change in a side signal; inactive = no such curve, though single readings can be large or run the other way; the % refers to the signal ratio;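 also: cells stimulated with carbachol in lithium chloride buffer; higher means more IMPase inhibition seen as more IP1 and lower FRET ratio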
Target sequence (P97697 whole entry, looked up): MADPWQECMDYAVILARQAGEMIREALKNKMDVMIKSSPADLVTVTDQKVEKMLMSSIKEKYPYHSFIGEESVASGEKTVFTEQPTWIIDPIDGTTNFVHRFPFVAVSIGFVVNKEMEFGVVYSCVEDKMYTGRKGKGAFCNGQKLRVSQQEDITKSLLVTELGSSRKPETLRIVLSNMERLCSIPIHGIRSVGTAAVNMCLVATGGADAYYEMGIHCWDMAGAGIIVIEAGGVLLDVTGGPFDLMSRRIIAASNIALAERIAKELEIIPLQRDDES
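Elevated IP1 in lysates lowers TR-FRET signal (665/620 ratio and 620 channel reported). Cells were CHO-M1, given carbachol (50 uM as added) plus 50mM LiCl, pH 7.4, 30 min, 37C; compounds titrated up to 46 uM; AC50 by Hill equation.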
HPGD block: inhibitors of human 15-hydroxyprostaglandin dehydrogenase (HPGD) | P15428 | purified HPGD, NADH fluorescence kinetic, PGE2 substrate | Potency, µM, actives largely listed as inhibitors | 150,000 compounds, 4.3% hits
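20 nM HPGD preincubated 15 min at room temperature with compound in 50 mM Tris-HCl pH 8, 0.01% Tween 20. Started with 1 mM NAD+ and 30 uM prostaglandin E2; NADH fluorescence (360/450 nm) read 5 times over 30-s intervals, last minus first.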
IMPase Li inh: membrane-permeable IMPase blocker, potentiated with lithium | CHO-M1 cells, IP1 TR-FRET (IP-One), carbachol + lithium | Potency, µM (series often up to 59.4 µM), usual class: inhibitors | 210,000 compounds, 0.35% hits | AID 1457; active = well fitted curve in the direction sought with a large enough effect; inconclusive = small, poorly fitted or top-dose-only effect, or another doubt; inactive = no such curve, though single readings can be large; an effect the other way counts as inactive or inconclusive;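 also: IP1 builds up when IMPase is blocked and the TR-FRET signal falls; nearly all actives have a fitted effect of over 50% in size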
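Steps: plate 2000 CHO-M1 cells per well and culture 16–30 h; add compound and lithium; incubate 30 min, 37C; add d2-IP1 tracer and Eu cryptate anti-IP1 antibody in lysis buffer; read after 10 min at room temperature.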
ALDH1A1 inh: ALDH1A1 (human) enzyme inhibition; P00352; Purified ALDH1A1, NADH fluorescence, propionaldehyde substrate; Potency, µM (top dose mostly 75.3 µM), usual class: inhibitors; 220,000 compounds, 7.3% hits
Target sequence (P00352 whole entry, looked up): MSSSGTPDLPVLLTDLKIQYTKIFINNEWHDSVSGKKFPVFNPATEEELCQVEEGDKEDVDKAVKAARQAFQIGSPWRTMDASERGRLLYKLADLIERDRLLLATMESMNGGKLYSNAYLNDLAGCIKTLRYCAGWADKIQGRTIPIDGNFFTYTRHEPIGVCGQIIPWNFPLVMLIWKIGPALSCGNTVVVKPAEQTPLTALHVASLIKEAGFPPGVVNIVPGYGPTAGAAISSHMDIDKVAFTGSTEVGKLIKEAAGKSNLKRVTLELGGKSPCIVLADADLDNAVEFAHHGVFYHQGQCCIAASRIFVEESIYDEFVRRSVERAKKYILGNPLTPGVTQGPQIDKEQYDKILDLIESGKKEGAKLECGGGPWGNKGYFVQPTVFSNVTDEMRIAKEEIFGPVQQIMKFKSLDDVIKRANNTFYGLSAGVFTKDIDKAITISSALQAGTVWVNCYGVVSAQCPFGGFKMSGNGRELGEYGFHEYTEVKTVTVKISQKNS
12-hLO inh: inhibitors of human 12-lipoxygenase (ALOX12) | P18054 | purified 12-hLO, xylenol orange hydroperoxide absorbance | Potency, µM (doses to about 57.1 µM), most hits filed as inhibitors | 150,000 compounds, 0.12% hits | AID 1452; active = well fitted curve in the direction sought with a large enough effect; inconclusive = small, poorly fitted or top-dose-only effect, or another doubt; inactive = no such curve, though single readings can be large; an effect the other way counts as inactive or inconclusive; also: nearly all actives have a fitted effect of over 55% in size
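Purified human 12hLO (150 nM final) was preincubated with compounds for 15 min at room temperature in 25 mM Hepes pH 7.0, 0.01% Triton X-100, then reacted with 40 uM arachidonic acid for 30 min. Hydroperoxide was detected with ferrous iron/xylenol orange.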
A number is an active result; – = inactive; ? = inconclusive; · = no result shown; [ ] = remark or other dose. An excerpt weighted towards active compounds, which were near 11% of everything screened. Unless noted, calls follow the shape of the dose curve; as a rule, active = well fitted inhibition curve with a large enough effect (not every such curve was filed as active); inconclusive = small, poorly fitted or top-dose-only effect, or another doubt; inactive = no such curve, though single readings can be large or run the other way.

SMILES | PNC assembly inh | IMPase cell inh | HPGD block | IMPase Li inh | ALDH1A1 inh | 12-hLO inh
CCOC(=O)c1cnc(-c2ccccc2)nc1Oc1ccccc1 | – | – | – | – | – | –
Cc1cc(C)n2nc(C(=O)OCC(=O)Nc3ccc4c(c3)OCO4)nc2n1 | -94.0 | – | – | – | – | –
Cc1nc(SCC(=O)NCc2ccco2)nc(C)c1C | ? | – | 7.9µM | – | 25µM | –
CCCCOC(=O)c1ccc(NC(=S)NC(=O)c2c(Cl)cnn2CC)cc1 | – | – | – | – | 3.5µM | –
Cc1cc(N2CCN(S(=O)(=O)Cc3ccccc3)CC2)n2ncnc2n1 | -99 | –[1.84 µM] | – | – | – | –
CCOC(=O)c1ccccc1NC(=O)CN(c1ccccc1OC)S(C)(=O)=O | ? | – | – | – | – | –
CCC(=O)Nc1cccc(NC(=S)NC(=O)c2cccc(C)c2)c1 | – | · | – | – | 25µM | ?
Cc1c(C(=O)NCc2ccc3c(c2)OCO3)oc2ccc(S(=O)(=O)N3CCC(C)CC3)cc12 | -100.0 | – | – | – | – | –
Cc1ccc(N=c2ssnc2Cl)cc1 | ? | ? | 2.82µM | – | 2.24µM | 28.2µM
COc1ccc(/C=C(/CC(=O)NCc2ccc(Cl)cc2)c2nc3ccccc3s2)cc1 | ? | · | ? | – | ? | –
N#Cc1ccc(CS(=O)(=O)c2ccccc2)cc1 | · | · | – | – | – | ·
CC(=O)Nc1cccc2c1C(=O)N(c1cccc(OC(C)=O)c1)C2=O | · | · | · | – | – | ·
Cc1ccccc1-c1ccc(=O)n(CC(=O)Nc2ccc(C(=O)N3CCCC3)cc2)n1 | – | – | 14µM | – | ? | –
Cc1nc(NC(=O)COC(=O)c2ccc(S(=O)(=O)N3CCc4ccccc4C3)cc2)c(Cl)cc1Cl | · | · | · | 10µM | ? | ·
COc1ccc(-c2noc(CN3CCN(c4ccccc4F)CC3)n2)cc1OC | – | – | – | – | ? | –
S=c1[nH]ncn1/N=C/c1ccc(Br)cc1 | – | – | 22.4µM | – | 31.6µM | –
Cc1nccn1CC(O)COc1ccccc1 (stereo not drawn) | – | – | – | – | – | –
O=c1oc2ccc3ccccc3c2cc1-c1nnc(Nc2cccc(C(F)(F)F)c2)s1 | · | – | · | · | · | ·
CCOc1cc2c(cc1OCC)C(c1c(F)cccc1Cl)CC(=O)N2 (stereo not drawn) | · | – | · | · | · | ·
O=C(OCC(=O)N1CCN(S(=O)(=O)c2ccccc2)CC1)c1ccc([N+](=O)[O-])o1 | · | · | · | – | 20µM | ·
C=CCNC(=S)Nc1ccc(Br)cc1F | -87.8 | – | – | – | – | –
CCOc1ccccc1-n1nnnc1SCC(=O)Nc1cc(C)on1 | – | ? | – | – | 8.91µM | –
C[N+]1(CCC[N+]2(C)C[C@H]3[C@H](C2)[C@H]2C=C[C@@H]3CC2)CCOCC1 (stereo partly drawn) | · | · | 3.16µM | – | –[13.5 µM] | –[11.4 µM]
O=C(NCc1n[nH]c(=S)n1-c1ccc(F)cc1)c1ccc(S(=O)(=O)N2CCCC2)cc1 | ? | – | – | – | 16µM | –
CCOC(=O)c1ccccc1NC(=O)c1cncc(Br)c1 | -93.5 | ? | – | 1.26µM | – | –
SMILES | PNC assembly inh | IMPase cell inh | HPGD block | IMPase Li inh | ALDH1A1 inh | 12-hLO inh
CC(C)/C(=N/[N+](C)(C)C)c1ccccc1 | · | · | – | – | –[13.5 µM] | –[11.4 µM]
O=C(Nc1ccc(S(=O)(=O)Nc2nccs2)cc1)c1ccc(S(=O)(=O)N2CCOCC2)cc1 | ? | · | – | – | ? | –
O=C(c1noc2c1CCc1ccccc1-2)N1CCOCC1 | – | – | – | – | – | –
CC(NC(=O)CSc1nc2sc3c(c2c(=O)n1-c1ccccc1)CCCC3)c1ccccc1 (stereo not drawn) | ? | – | – | – | ? | –
CCOC(=O)C1C(=O)C=C(c2ccc(C)cc2)CC1c1ccccc1 (stereo not drawn) | · | · | · | – | – | ·
NC(=O)CCCCn1ccc(NC(N)=NCC(F)(F)F)n1 | · | – | – | – | – | –
COc1ccc(-c2nc(C3CCCCC3)no2)cc1OC | – | – | ? | – | 22µM | –
OC1(c2cccc(C(F)(F)F)c2)CCN(c2ncnc3c2[nH]c2ccc(F)cc23)CC1 | – | – | ? | – | ? | 17.8µM
COc1ccc(CNC(=O)COC(=O)/C=C/c2ccco2)cc1 | · | · | · | – | 25µM | ·
COc1ccccc1/C=N/NC(=O)c1cccc(NC(=O)c2ccccc2Cl)c1 | · | · | · | – | 20µM | ·
COc1ccc(NC(=S)Nc2ccc(OCc3ccccc3)cc2)cc1OC | – | – | – | – | 17.8µM | ?
COc1c(C)cc(Br)cc1C(=O)Nc1ccc(S(N)(=O)=O)cc1 | · | · | · | – | – | ·
N#CC(C#N)=C1C=C2C=C(N3CCCCC3)CCC2CC1 (stereo not drawn) | -118.2 | · | – | – | – | –
O=C(COc1ccc(Br)cc1Cl)NC(=S)N1CCc2ccccc21 | – | · | ? | – | ? | –
Cc1ccccc1Nc1oc(-c2ccccc2)nc1-c1cccs1 | · | · | – | – | – | –
CSCC(=O)N1CCCC(CNC(=O)c2ccc(-c3ccccc3)cc2)C1 (stereo not drawn) | · | · | · | – | 4µM | ·
O=P(O)(CCP(=O)(O)c1ccccc1)c1ccccc1 | · | · | – | – | –[13.5 µM] | –[11.4 µM]
COc1ccc(C(=O)CSc2nnc(-c3ccco3)c(-c3ccco3)n2)cc1 | · | · | · | – | 4µM | ·
COc1cccc(C2c3c(oc4cc(C)c(C)cc4c3=O)C(=O)N2CCCN(C)C)c1 (stereo not drawn) | ? | – | – | – | 28µM | –
COc1cc(C2c3cc4c(cc3C(OC3OC5COC(C)O[C@@H]5C(O)C3O)C3COC(=O)C23)OCO4)cc(OC)c1O (stereo partly drawn) | · | · | – | – | – | –
Cc1cc(NC(=O)CN2CC3CC(C2)c2cccc(=O)n2C3)nc2c1c(=O)oc1ccccc12 (stereo not drawn) | ? | – | – | – | 28.2µM | –
COc1ccccc1NC(=O)c1oc2ccc(C)cc2c1C | -80 | – | ? | – | – | –
Cc1ccc(N2C(=O)c3ccccc3C2Nc2ccc(S(=O)(=O)N3CCOCC3)cc2)nc1 (stereo not drawn) | – | – | – | – | ? | –
COc1cccc(NC(=O)Cn2cc3c(n2)CCCCC3)c1 | – | – | – | – | ? | –
CC(=O)NCCC(=O)Nc1sc2c(c1-c1nc3ccccc3[nH]1)CCCC2 | -80 | – | ? | – | ? | –
CCN1CCC2(CC1)N=C(c1ccc(F)cc1)C(=S)N2C(=O)c1ccc(C(C)(C)C)cc1 | – | – | · | · | 28.2µM | –
Cc1ccc(Nc2nnc(SCC(=O)Nc3ccccc3[N+](=O)[O-])s2)cc1 | -119.3 | – | – | – | – | –
